Bioassay records as filed in PubChem BioAssay.
TDP1 cell noCPT: qHTS for Inhibitors of human tyrosyl-DNA phosphodiesterase 1 (TDP1): qHTS in cells in absence of CPT; Potency, µM (highest dose often 46.2 µM), without a hit: at the highest dose activity change, negative = growth inhibition, most hits filed as inhibitors; DT40 Tdp1-/- hTDP1 cells, no CPT, ATP luminescence, 48 h; hit rate 15% among 420,000; further: potency means the concentration at half of the fitted maximal effect; on the % scale 0 is the no-effect control and ±100 the full control effect; nearly all actives have a fitted effect of over 55% in size
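Growth of hTDP1-complemented DT40 Tdp1-knockout cells is measured by ATP luminescence after at least 48 hr compound exposure at 37 °C, with DMSO substituting for the 20 nM CPT used in the parallel screen.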
IL-1B inflam inh: qHTS for Inhibitors of Inflammasome Signaling: IL-1-beta AlphaLISA Primary Screen; activity change, % at 57.5 µM; THP-1 LPS/ATP IL-1B secretion, AlphaLISA, 16 h; active compounds read low; hit rate 4.7% among 360,000; AID 743279, 2014; in the data active means activity change below about -50%; inconclusive means mostly about -30% to -49%; further: on the % scale 0 is the no-effect control and ±100 the full control effect
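THP-1 cells pretreated 1 hr with compounds (up to 57.5 uM final), then stimulated with LPS (250 ng/mL final) plus ATP (1.25 mM final); secreted IL-1B measured by AlphaLISA after 16 hr, decreased signal indicating inhibition.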
DT40 TDP1 CPT: qHTS for Inhibitors of human tyrosyl-DNA phosphodiesterase 1 (TDP1): qHTS in cells in presence of CPT; chicken DT40 Tdp1-/-;hTDP1 cells + 20 nM CPT, ATP luminescence, 48 h; Potency, µM (doses to about 46.2 µM), for inactives: at the highest dose activity change, negative = growth inhibition, actives largely listed as inhibitors; hit rate 12% among 420,000; AID 686979, 2013; further: potency means the concentration at half of the fitted maximal effect; on the % scale 0 is the no-effect control and ±100 the full control effect; nearly all actives have a fitted effect of over 55% in size
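Chicken DT40 Tdp1-/- cells complemented with human TDP1, 400 cells/well, exposed to compounds plus 20 nM camptothecin for at least 48 h at 37 C; viability read as ATP content by CellTiter-Glo luminescence.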
TGFb SMAD3 inh: qHTS for Inhibitors of TGF-b. HepG2 CAGA-GFP TGF-b/SMAD3 reporter, GFP fluorescence, 18 h; TGF-beta stimulated, 500 pg/mL final. Potency, µM (doses to about 46.1 µM), without a hit: top-dose activity, negative = inhibition, most hits filed as inhibitors. hit rate 1.2% among 410,000. AID 588855, 2011; further: potency means the concentration at half of the fitted maximal effect; on the % scale 0 is the no-effect control and ±100 the full control effect; nearly all actives have a fitted effect of over 65% in size
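Per well, imaged GFP fluorescence of HEPG2 CAGA-GFP cells gives the signal; cells get compound, then TGF-beta (500 pg/mL final), 18 h at 37 degrees C; %Activity versus -TGF-beta and +DMSO controls.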
TDP1 inh: qHTS Assay for Inhibitors of Tyrosyl-DNA Phosphodiesterase (TDP1) | recombinant TDP1, AlphaScreen DNA substrate cleavage | Potency, µM (series often up to 130 µM), without a hit: top-dose activity change, negative = inhibition, usual class: inhibitors | hit rate 0.28% among 350,000; further: potency means the concentration at half of the fitted maximal effect; on the % scale 0 is the no-effect control and ±100 the full control effect; nearly all actives have a fitted effect of over 40% in size
Target sequence (Q9NUW8 whole entry, looked up): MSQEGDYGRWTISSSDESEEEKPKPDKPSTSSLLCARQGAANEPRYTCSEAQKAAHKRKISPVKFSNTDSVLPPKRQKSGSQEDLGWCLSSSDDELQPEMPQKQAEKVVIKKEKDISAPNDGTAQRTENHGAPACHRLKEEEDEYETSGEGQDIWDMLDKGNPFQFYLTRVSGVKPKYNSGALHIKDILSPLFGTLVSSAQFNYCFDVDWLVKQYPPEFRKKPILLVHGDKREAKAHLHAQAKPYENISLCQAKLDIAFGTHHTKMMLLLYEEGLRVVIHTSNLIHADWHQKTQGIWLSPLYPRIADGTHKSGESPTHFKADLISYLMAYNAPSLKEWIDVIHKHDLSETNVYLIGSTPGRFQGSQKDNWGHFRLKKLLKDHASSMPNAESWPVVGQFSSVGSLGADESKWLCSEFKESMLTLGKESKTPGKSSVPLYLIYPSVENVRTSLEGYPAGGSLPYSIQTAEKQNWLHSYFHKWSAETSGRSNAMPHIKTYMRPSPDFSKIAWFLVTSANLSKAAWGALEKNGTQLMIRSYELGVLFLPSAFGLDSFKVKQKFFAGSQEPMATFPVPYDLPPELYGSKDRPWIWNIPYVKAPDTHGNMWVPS
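Here, a 5' biotin and 3' phosphotyrosine-FITC DNA oligonucleotide reports Tdp1 activity: intact substrate bridges AlphaScreen beads, while cleavage leaves a 3' phosphate and drops signal. All incubations at room temperature.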
HepG2 viability: qHTS for Inhibitors of TGF-b: Cytotox Counterscreen. Potency, µM (doses to about 46.1 µM), for the others: top-dose activity change, negative = cytotoxicity, hits mostly cytotoxic. hit rate 0.76% among 410,000. HepG2 CAGA-GFP viability, ATP luminescence, 18 h; further: potency means the concentration at half of the fitted maximal effect
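HepG2 CAGA-GFP cells (1000/well, DMEM with 1% FBS) received compound, then TGF-beta at 500 pg/mL final, and were incubated 18 hours at 37 degrees C. Viability was read by CellTiter-Glo luminescence. Media-only wells were set as complete cell-killing and DMSO as no toxicity.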
* marks the source's active call; other numbers are inactive results; i = inactive; ? = inconclusive; · = no result given; [ ] = another dose, or the depositor's remark. In the library only some 19% were active in any assay of this set; here they are far more common. Unless noted, the call rests on the fitted dose curve; in most records, active means well fitted curve in the direction sought with a large enough effect; inconclusive means small, poorly fitted or top-dose-only effect, or another doubt; inactive means no such curve, though single readings can be large; an effect the other way counts as inactive or inconclusive.

SMILES | TDP1 cell noCPT | IL-1B inflam inh | DT40 TDP1 CPT | TGFb SMAD3 inh | TDP1 inh | HepG2 viability
Cc1cc(=O)[nH]c2nnc(SCC(=O)Nc3ccc(F)cc3F)n12 | -3% | · | 8% | 13% | 3% | 10%
COc1ccc(CCNc2nc3ccccc3n3nnnc23)cc1OC | -29% | 32 | -22% | -1% | 2% | 33%
CCOC(=O)[C@H]1[C@H]2COc3ccccc3[C@@H]2N2C(=O)CN(CC3CCCO3)C(=O)[C@@]12C (some centres not stated) | 14% | 0 | 8% | 5% | 0% | -2%
CCOc1ccc(NC(=O)CSc2nnc(CNC(=O)C34CC5CC(CC(C5)C3)C4)n2CC)cc1 | ? | · | ? | -29% | 3% | -15%
COc1cc(C2CC(=O)Oc3c2c(=O)n(C)c2ccccc32)cc(OC)c1OC (configuration not stated) | -25% | -5 | ? | 1% | -3% | 2%
O=C(CN1C(=O)NC2(CCCC2)C1=O)Nc1cc(C(F)(F)F)ccc1N1CCCCC1 | -20% | -72* | ? | 7% | · | -16%
CC(=O)Nc1ccc(N=c2cc([N+](=O)[O-])cc(Cl)n2O)cc1 | 15µM* | -53* | ? | ? | · | -50%
O=C(O)c1ccc(N2C(=O)c3ccccc3C2=O)cc1[N+](=O)[O-] | -14% | 7 | 12% | -6% | · | -21%
N#CC1=C(N)NC(=S)C(C(N)=O)C1c1ccc(Cl)cc1Cl (configuration not stated) | 18µM* | 5 | 10µM* | ? | 2% | 7.1µM*
CC(C)C(=O)Nc1cccc(-c2cnc3ccccc3n2)c1 | -24% | 22 | -18% | 5% | 2% | -35%
CN(C)CCCN(C(=O)c1ccc(C(=O)c2ccccc2)cc1)c1nc2c(F)cccc2s1 | -12% | ? | -28% | ? | 6% | -29%
COc1ccc(Nc2nc(C)nc(N)c2S(=O)(=O)c2ccccc2)cc1 | · | · | · | 1% | 2% | 0%
NS(=O)(=O)c1cccc(NC(=O)COC(=O)CCC2CCCC2)c1 | 3% | -3 | 16% | 8% | -2% | -10%
CCOC(=O)c1[nH]c2ccc(C)cc2c1N | ? | 17 | ? | -15% | 2% | -24%
C/C(=N\NC(=S)NCC(C)(C)C)c1cc(F)cc(F)c1O | 15µM* | -110* | 15µM* | ? | 9% | -13%
Cc1ccc(-n2c(SCC(=O)Nc3cccc(Cl)c3)nc3n[nH]c(C)c3c2=N)cc1 | 7.3µM* | · | 8.2µM* | 1.8µM* | -5% | 13µM*
COc1ccc(C2OC3=C(Nc4cc(C)c(C)cc4N3)C2=O)cc1 (configuration not stated) | -1% | 6 | 4% | ? | 3% | 6%
CCC(C(=O)OCC(=O)C1(O)CCC2C3CCC4=CC(=O)CCC4(C)C3C(O)CC21C)C(C)C (configuration not stated) | 16µM* | -27 | 9.2µM* | ? | · | 1%
N#Cc1c(N2CCCC2)nc(N)c2c(N)nc(N3CCCC3)cc12 | 18µM* | ? | ? | ? | 10% | -9%
COc1ccc(CCNC(=O)CCc2nnc(Cc3ccc4c(c3)OCO4)o2)cc1 | 18µM* | i | 23µM* | 14% | 2% | 0%
O=C(N1CCOCC1)N1CCN(c2nc(-c3ccccc3)cs2)CC1 | ? | -11 | -25% | -5% | 12% | -10%
COc1cccc(OCC(=O)N(Cc2nc(-c3ccc(Cl)cc3)no2)C(C)C)c1 | 23µM* | -6 | 8.2µM* | ? | 5% | -6%
COc1ccc(NC(=S)NCCc2ccccc2)c(OC)c1 | ? | -2 | ? | 1% | 2% | -25%
CCc1ccc(C2C(C(=O)Nc3ccccc3OC)=C(C)Nc3c(C(=O)Nc4ccc(C)cc4)cnn32)cc1 (configuration not stated) | ? | · | ? | -19% | 7% | -20%
Cc1ccc(N2C(=O)CCSC23C(=O)N(Cc2ccccc2)c2ccccc23)cc1 (configuration not stated) | 16µM* | · | ? | ? | 4% | -56%
SMILES | TDP1 cell noCPT | IL-1B inflam inh | DT40 TDP1 CPT | TGFb SMAD3 inh | TDP1 inh | HepG2 viability
Cc1cc(Cl)ccc1OCC(=O)Nc1cccc(-c2nc3ccccc3o2)c1 | 13µM* | · | ? | -3% | · | 3%
BrC(=C\c1ccccc1)/C=N/Nc1nc2ccccc2[nH]1 | ? | -29 | 18µM* | ? | 1% | 12%
O=C(/C=C/c1ccco1)NC(=S)NNC(=O)c1ccco1 | 21µM* | 73 | 16µM* | -7% | 8% | -3%
O=C(c1ccc(C(F)(F)F)cc1)C1CCCN(Cc2cccn2-c2ncccn2)C1 (configuration not stated) | 26µM* | -73* | ? | -17% | 0% | -23%
O=C(/C=C/c1ccccc1)NC(=S)NNC(=O)c1cccnc1 | 5.8µM* | -3 | 13µM* | 14% | 7% | -8%
CCc1ccc(C(O)(CC(C)C)C(CN2CCOCC2)c2ccccc2)cc1 (configuration not stated) | ? | -7 | ? | ? | · | -49%
COC(=O)c1ccccc1NC(=S)N(Cc1ccc2c(c1)OCO2)Cc1cc2cc(OC)ccc2[nH]c1=O | 16µM* | 0 | 9.2µM* | ? | 0% | -23%
Cc1ccc2nc(-c3ccc(C#N)cc3)c(Cc3cccc(Cl)c3)n2c1 | 18µM* | 0 | 18µM* | -12% | · | -20%
C/C(=N\NC(=O)c1ccc(Cl)cc1)c1ccccn1 | 0.52µM* | -92* | 0.58µM* | 2µM* | 1% | -24%
S=c1[nH]nc(-c2cccs2)n1/N=C/c1cn(-c2ccccc2)nc1-c1cccs1 | -29% | · | 5% | 18µM* | · | -27%
COc1ccccc1NS(=O)(=O)c1cccc(NC(=O)c2[nH]c(C)c(C(C)=O)c2C)c1 | 16µM* | -2 | ? | ? | 5% | -26%
Cc1ccc(NC(=O)CCN2C(=O)NC3(CCCC3)C2=O)c(C)c1 | 3.3µM* | -13 | -2% | -12% | 0%[56.1 µM] | -23%
Nn1cc(-c2ccccc2)nc1SCC(=O)N1CCN(S(=O)(=O)c2ccc(Cl)cc2)CC1 | -21% | -11 | -11% | 0% | 4% | -18%
Cc1ccc(NC(=O)CSc2nccn2Cc2ccc3c(c2)OCO3)c(C)c1 | -1% | · | -14% | -4% | 11% | -16%
OCCCNc1c2c(nc3cc(-c4ccc(Cl)cc4)nn13)CCC2 | ? | ? | -30% | 10% | 6% | -26%
C=Cc1ccc(Cn2c(C)c(C(=O)NCc3ccc(C#N)cc3)sc2=O)cc1 | 16µM* | ? | 16µM* | -26% | · | -6%
O=C(NCC(c1ccco1)N1CCc2ccccc21)c1ccccc1Br (configuration not stated) | ? | -7 | 21µM* | -6% | · | -6%
CCOCCCNC(=S)N1CCC(C(=O)c2ccc3c(c2)OCCO3)CC1 | -13% | -9 | ? | -9% | -3% | -9%
